# Screening results deposited in PubChem by National Center for Advancing Translational Sciences (NCATS).
# The list is not random: actives were taken first. Their share in the collection is about 18%.
# IL1B secr inh: inflammasome signaling inhibition, IL-1 beta readout; THP-1 LPS/ATP IL-1B secretion, AlphaLISA, 16 h; hits give low values; activity change, % at 57.5 µM; 360,000 tested, 4.7% active; in the data active = activity change below about -50%; inconclusive = mostly about -30% to -49%; note: % is set by controls: 0 for no effect and ±100 for the full control effect
#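 THP-1 cells pretreated 1 hr with compounds (up to 57.5 uM final), then stimulated with LPS (250 ng/mL final) plus ATP (1.25 mM final); secreted IL-1B measured by AlphaLISA after 16 hr, decreased signal indicating inhibition.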
# TGFb inhibitor: blocks TGF-b signaling; HepG2 CAGA-GFP TGF-b/SMAD3 reporter, GFP fluorescence, 18 h; TGF-beta stimulated, 500 pg/mL final; Potency, µM (titrated, usually from 46.1 µM), inactives show top-dose activity, negative = inhibition, actives largely listed as inhibitors; 410,000 tested, 1.2% active; AID 588855; note: potency is the fitted concentration of half-maximal effect; % is set by controls: 0 for no effect and ±100 for the full control effect; nearly all actives have a fitted effect of over 65% in size
#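 HEPG2 CAGA-GFP reporter cells (1000/well, DMEM with 1% FBS) received compounds, then recombinant TGF-beta at 500 pg/mL final for 18 hours at 37 degrees C. Per-cell GFP summed per well was normalised to unstimulated and stimulated DMSO controls before curve fitting.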
# DT40 TDP1 CPT: growth inhibition of DT40 Tdp1-/-;hTDP1 cells with camptothecin (screen for TDP1 inhibitors); AID 686979; chicken DT40 Tdp1-/-;hTDP1 cells + 20 nM CPT, ATP luminescence, 48 h; 420,000 tested, 12% active; Potency, µM (top dose mostly 46.2 µM), for inactives: at the highest dose activity change, negative = growth inhibition, most hits filed as inhibitors; note: potency is the fitted concentration of half-maximal effect; % is set by controls: 0 for no effect and ±100 for the full control effect; nearly all actives have a fitted effect of over 55% in size
#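 Cell growth measured by CellTiter-Glo luminescence after a minimum 48 h, 37 C compound exposure with 20 nM CPT in Tdp1-knockout DT40 cells stably expressing hTDP1, seeded 400/well; qHTS titration format.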
# HepG2 tox: HepG2 cytotoxicity, counter-screen for TGF-b inhibitors. 410,000 tested, 0.76% active. HepG2 CAGA-GFP viability, ATP luminescence, 18 h. Potency, µM (top dose mostly 46.1 µM), for inactives: top-dose activity change, negative = cytotoxicity, hits mostly cytotoxic. AID 588856; note: potency is the fitted concentration of half-maximal effect
#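 CellTiter-Glo luminescence gave cytotoxicity after 18 hours at 37 degrees C. The cells were HepG2 CAGA-GFP in 1% FBS DMEM, stimulated with 500 pg/mL TGF-beta after compound addition. %Activity was normalised to no-cell wells (complete cell-killing) and DMSO (no toxicity), and curves were fitted and classified.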
# TDP1 block: blocks human tyrosyl-DNA phosphodiesterase 1 | Q9NUW8 | recombinant TDP1, AlphaScreen DNA substrate cleavage | Potency, µM (doses to about 130 µM), for the others: at the top dose activity change, negative = inhibition, actives largely listed as inhibitors | 350,000 tested, 0.28% active | AID 485290; note: potency is the fitted concentration of half-maximal effect; % is set by controls: 0 for no effect and ±100 for the full control effect; nearly all actives have a fitted effect of over 40% in size
# Target sequence (Q9NUW8 whole entry, looked up): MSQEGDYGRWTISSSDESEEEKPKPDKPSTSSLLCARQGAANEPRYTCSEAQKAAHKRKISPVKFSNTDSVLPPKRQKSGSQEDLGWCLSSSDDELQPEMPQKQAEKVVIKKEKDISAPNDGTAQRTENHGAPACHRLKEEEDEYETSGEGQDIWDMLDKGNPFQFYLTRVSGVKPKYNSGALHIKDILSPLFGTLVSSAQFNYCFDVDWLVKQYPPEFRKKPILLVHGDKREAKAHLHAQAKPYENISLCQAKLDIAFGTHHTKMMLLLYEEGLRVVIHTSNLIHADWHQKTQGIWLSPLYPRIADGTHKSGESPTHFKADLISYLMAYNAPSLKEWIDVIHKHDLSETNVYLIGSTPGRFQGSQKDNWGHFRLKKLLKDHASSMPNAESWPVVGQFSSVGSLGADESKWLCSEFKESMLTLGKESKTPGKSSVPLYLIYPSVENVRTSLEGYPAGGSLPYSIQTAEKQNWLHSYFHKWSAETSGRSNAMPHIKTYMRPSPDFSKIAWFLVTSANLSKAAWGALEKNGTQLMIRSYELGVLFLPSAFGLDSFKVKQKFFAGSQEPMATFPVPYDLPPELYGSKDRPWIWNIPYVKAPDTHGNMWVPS
#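 Tdp1 1 nM final; 15 min RT w/ cpd; substrate 15 nM, 5 min; beads 10 ug/ml, 10 min; AlphaScreen read. Neg ctrl: no enzyme.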
# TDP1 cell noCPT: qHTS for Inhibitors of human tyrosyl-DNA phosphodiesterase 1 (TDP1): qHTS in cells in absence of CPT; DT40 Tdp1-/- hTDP1 cells, no CPT, ATP luminescence, 48 h; Potency, µM (series often up to 46.2 µM), without a hit: at the highest dose activity change, negative = growth inhibition, most hits filed as inhibitors; 420,000 tested, 15% active; note: potency is the fitted concentration of half-maximal effect; % is set by controls: 0 for no effect and ±100 for the full control effect; nearly all actives have a fitted effect of over 55% in size
#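 No-CPT arm: Tdp1-/-;hTDP1 DT40 cells (400/well) plus compounds, incubated ≥48 hr at 37 °C. Readout CellTiter-Glo luminescence.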
# * hit, by the source's call; ? = inconclusive; . = no result shown; [ ] = dose if it differs, or a comment. Unless noted, calls come from the whole dose curve; as a rule, active = well fitted curve in the direction sought with a large enough effect; inconclusive = small, poorly fitted or top-dose-only effect, or another doubt; inactive = no such curve, though single readings can be large; an effect the other way counts as inactive or inconclusive.
SMILES,IL1B secr inh,TGFb inhibitor,DT40 TDP1 CPT,HepG2 tox,TDP1 block,TDP1 cell noCPT
O=C(C1=C[C@@H](c2csc3ccccc23)C[C@@H](OCCCCO)O1)N1CCN(Cc2ccc3c(c2)OCO3)CC1,?,-21.7%,?,-22.3%,7.7%,?
Cc1cc(NC(=O)CSc2nnc3c(C)cc4cc(C)c(C)cc4n23)no1,-10.4,-1.5%,11.1%,7.0%,5.0%,-18.7%
CSCCC(NC(=O)COc1ccccc1)C(=O)N(C)Cc1c(F)cccc1Cl (stereo not given),-5.6,-9.0%,20.6µM*,-42.0%,.,11.6µM*
CCc1ccccc1-n1c(SCC(=O)Nc2ccc(C)cc2)nc2n[nH]c(C)c2c1=N,.,0.0%,7.31µM*,-42.0%,1.9%,5.17µM*
CSc1cccc(NC(=O)C2CCN(C(=O)c3ccccc3C)CC2)c1,?,-18.0%,18.4µM*,-9.9%,0.0%,20.6µM*
CCC1=C(OC(=O)N(CC)CC)N2C(=O)OC(=NCCOC)[C@]2(C)[C@H]2C1=CC[C@H]1C(=O)N(CC)C(=O)[C@H]12,.,.,.,.,1.5%,.
CC(C)[C@H]1CN=C2N(C[C@H](C)NC(=O)CCC3CCCCC3)[C@H](Cc3ccc(O)cc3)CN21,0.0,0.8%,6.51µM*,2.6%,.,6.51µM*
Cc1cccc(N2CCN(CCCNC(=O)C3CCCN(c4ncnc5c4nc4n5CCCCC4)C3)CC2C)c1 (stereo not given),-76.7*,?,?,-20.8%,4.8%,11.6µM*
CCOC(=O)C1CCN(C(=O)CN2c3ccc(CC)cc3-c3ccccc3S2(=O)=O)CC1,.,-17.3%,?,-7.9%,3.6%,?
c1csc(CNc2ccn3nc(-c4ccc(OCCN5CCOCC5)cc4)cc3n2)c1,-14.1,?,20.6µM*,-35.3%,.,16.4µM*
CN1C/C(=C\c2ccc(N3CCOCC3)cc2)C(=O)/C(=C/c2ccc(N3CCOCC3)cc2)C1,-103.3*,0.0%,?,-25.3%,2.7%,20.6µM*
Cc1nn(Cc2ccc(Cl)cc2)c(C)c1NC(=O)c1cc(C(C)C)on1,13.3,-16.6%,20.6µM*,-31.9%,10.6%,14.6µM*
COc1ccc(C(=O)C2CCCN(C(=O)c3cccnc3OC)C2)c(C)c1 (stereo not given),44.1,-7.6%,?,-23.4%,2.7%,?
COc1ccc(NC(=O)CCSc2nc(C)cs2)cc1,-10.4,-1.8%,-15.9%,-65.3%,1.7%,?
COc1ccc(C(=O)NC(C)CCc2ccccc2)cc1 (stereo not given),-0.7,6.9%,-6.3%,-0.1%,.,-9.7%
COc1ccc2c(c1)O[C@H](c1ccc3c(c1)OCO3)[C@@H](OC(=O)Nc1ccc(OC(F)F)cc1)C2=O,.,.,.,.,10.0%,.
CN(Cc1c(F)cccc1Cl)C(=O)c1ccc(NC(=O)CC2SC(N3CCCC3)=NC2=O)cc1 (stereo not given),-11.0,-0.3%,?,21.9%,0.2%,18.4µM*
Cc1cc(C)c(C(=O)Nc2ccccc2)c(SCC(=O)Nc2ccc(Br)cc2C)n1,.,9.4%,16.4µM*,1.5%,-3.6%,23.1µM*
CC1CCCCN1CCCNC(=O)c1ccc2c(c1)sc1nc(-c3ccc(F)cc3)cn12 (stereo not given),.,?,2.31µM*,12.6µM*,5.2%,3.26µM*
COc1ccc(Br)cc1/C=N/NC(=O)c1ccc(COc2ccc3c(c2)CCC3)o1,-8.3,0.0%,-7.7%,8.4%,4.0%,?
Cc1cc(C)c2c(N)c(C(=O)Nc3ncc(C)s3)sc2n1,-19.4,0.0%,16.4µM*,-53.4%,.,18.4µM*
CCN1C(=O)[C@H]2[C@@H](c3ccc(-c4ccccc4)c(OC)c3)N[C@@](CC(C)C)(C(=O)OC)[C@H]2C1=O,0.0,-4.0%,18.4µM*,-29.3%,2.3%,14.6µM*
COc1ccccc1-c1nn(CCC(=O)Nc2cccc(C(C)=O)c2)c2nc(C)cc(C)c12,.,-23.9%,?,-18.8%,7.6%,16.4µM*
O=C(N/N=C/c1ccc(Cl)cc1Cl)c1cccc(N2CCCC2=O)c1,?,-2.9%,-27.0%,-11.5%,.,-22.6%
CCCCNc1ccc(C(=O)OCCOCCOCCOCCOCCOCCOCCOCCOCCOC)cc1,-24.6,-4.3%,?,-24.9%,4.3%[56.1 µM],-17.6%
CCOC(=O)c1cccc(NC(=O)CC2C(=O)N(c3ccc(Cl)cc3)C(=O)N2C2CCCC2)c1 (stereo not given),.,?,20.6µM*,-36.2%,-2.8%,18.4µM*
